Assay results: PubChem BioAssay (NCATS)
Several values for one entry are separate records, joined by “and”; a condition that tells them apart may be missing. Equal entries are not always repeated. Inconclusive results are not listed. Some structures have more than one record in an assay (separate samples or runs), and their calls can disagree. Activity calls are given as the source filed them. Unless noted, the call rests on the fitted dose curve; in most records, active means well fitted curve in the direction sought with a large enough effect; inconclusive means small, poorly fitted or top-dose-only effect, or another doubt; inactive means no such curve, though single readings can be large; an effect the other way counts as inactive or inconclusive.

Key:
UISO = experiment: qHTS assay to identify novel small-molecules to repurpose for Merkel cell carcinoma treatment (AID 1296009); conditions: MCC and control cell lines, CellTiter-Glo viability, 72 h; series mostly up to 46 µM; further: nearly all actives have a fitted effect of over 60% in size; further: potency means the concentration at half of the fitted maximal effect
Method in brief: (§1)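 Cells were treated for 72 hr at 37 degree celsius with compounds in 8- or 11-point dose response. Viability was read by CellTiter-Glo luminescence, normalized to no-cell (cytotoxicity) and DMSO controls.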

WaGa = experiment: as above; conditions: MCC and control cell lines, CellTiter-Glo viability, 72 h; series mostly up to 46 µM
Method in brief: as §1

C33A = experiment: Primary qHTS to identify gynecologic anti-cancer compounds using libraries of approved drugs and bioactive compounds (AID 1345084); conditions: Gynecologic cancer cell panel viability, ATPlite luminescence, 48 h; series mostly up to 57.5 µM; further: on the % scale 0 is the no-effect control and ±100 the full control effect; nearly all actives have a fitted effect of over 55% in size
Method in brief: (§2)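 In this quantitative HTS, cell killing is estimated from loss of ATP-dependent luciferase light. Cells see five compound concentrations over a 48 h exposure.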

CASKI = experiment: as above; conditions: Gynecologic cancer cell panel viability, ATPlite luminescence, 48 h; series mostly up to 57.5 µM
Method in brief: as §2

Es-2 = experiment: as above; conditions: Gynecologic cancer cell panel viability, ATPlite luminescence, 48 h; series mostly up to 57.5 µM
Method in brief: as §2

HeLa = experiment: as above; conditions: Gynecologic cancer cell panel viability, ATPlite luminescence, 48 h; series mostly up to 57.5 µM
Method in brief: as §2

Hek293T = experiment: as above; conditions: Gynecologic cancer cell panel viability, ATPlite luminescence, 48 h, control line for the selectivity index; series mostly up to 57.5 µM
Method in brief: as §2

JEG-3 = experiment: as above; conditions: Gynecologic cancer cell panel viability, ATPlite luminescence, 48 h; series mostly up to 57.5 µM
Method in brief: as §2

OV90 = experiment: as above; conditions: Gynecologic cancer cell panel viability, ATPlite luminescence, 48 h; series mostly up to 57.5 µM
Method in brief: as §2

PA-1 = experiment: as above; conditions: Gynecologic cancer cell panel viability, ATPlite luminescence, 48 h; series mostly up to 57.5 µM
Method in brief: as §2

Tov-21-G = experiment: as above; conditions: Gynecologic cancer cell panel viability, ATPlite luminescence, 48 h; series mostly up to 57.5 µM
Method in brief: as §2

Tov112D = experiment: as above; conditions: Gynecologic cancer cell panel viability, ATPlite luminescence, 48 h; series mostly up to 57.5 µM
Method in brief: as §2

[1] = Drug repurposing screens with cells derived from glioblastoma tumor samples (AID 1345199); conditions: GBM patient neurospheres viability, ATP luminescence, 48 h; further: nearly all actives have a fitted effect of over 40% in size; further: potency means the concentration at half of the fitted maximal effect; on activity, negative = cell killing: on the % scale 0 is the no-effect control and ±100 the full control effect
Method in brief: (§3)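 Four patient lines of CD133+ GBM neurospheres were screened at several concentrations; hits were retested in those lines plus three slower-growing GBM lines, using 48-hour treatment and ATP-based viability.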

[2] = target: Nuclear receptor subfamily 1 group I member 2 (Rattus norvegicus) (UniProt Q9R1A7); experiment: qHTS assay for small molecule activators of the rat pregnane X receptor (rPXR) signaling pathway (AID 651751; call rule not given here; further: 0% is about no effect); conditions: rPXR reporter cells, luciferase (One-Glo), 24 h
Nuclear receptor subfamily 1 group I member 2 (Rattus norvegicus), sequence (Q9R1A7 whole entry, looked up): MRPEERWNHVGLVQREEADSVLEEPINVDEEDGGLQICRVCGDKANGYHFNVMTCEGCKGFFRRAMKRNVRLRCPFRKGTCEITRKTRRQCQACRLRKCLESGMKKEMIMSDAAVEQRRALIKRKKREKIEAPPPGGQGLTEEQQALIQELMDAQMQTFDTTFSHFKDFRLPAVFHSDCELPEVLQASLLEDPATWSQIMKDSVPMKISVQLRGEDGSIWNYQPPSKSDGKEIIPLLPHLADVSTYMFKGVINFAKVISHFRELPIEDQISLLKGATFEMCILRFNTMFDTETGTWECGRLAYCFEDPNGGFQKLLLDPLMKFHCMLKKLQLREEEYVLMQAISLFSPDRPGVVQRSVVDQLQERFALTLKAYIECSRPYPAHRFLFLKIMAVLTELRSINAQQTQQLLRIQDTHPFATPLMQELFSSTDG

[3] = qHTS assay for small molecule activators of the human pregnane X receptor (PXR) signaling pathway (AID 720659; call rule not given here; further: 0% is about no effect)
SKOV3 = experiment: Primary qHTS to identify gynecologic anti-cancer compounds using libraries of approved drugs and bioactive compounds (AID 1345084); conditions: Gynecologic cancer cell panel viability, ATPlite luminescence, 48 h; series mostly up to 57.5 µM; further: on the % scale 0 is the no-effect control and ±100 the full control effect; nearly all actives have a fitted effect of over 55% in size
Method in brief: as §2

astro = experiment: Drug repurposing screens with cells derived from glioblastoma tumor samples (AID 1345199); conditions: viability, ATP luminescence, 48 h; series mostly up to 45.9 µM; further: nearly all actives have a fitted effect of over 40% in size; further: potency means the concentration at half of the fitted maximal effect; on activity, negative = cell killing: on the % scale 0 is the no-effect control and ±100 the full control effect
Method in brief: as §3

CAOV3 = experiment: Primary qHTS to identify gynecologic anti-cancer compounds using libraries of approved drugs and bioactive compounds (AID 1345084); conditions: Gynecologic cancer cell panel viability, ATPlite luminescence, 48 h; series mostly up to 57.5 µM; further: on the % scale 0 is the no-effect control and ±100 the full control effect; nearly all actives have a fitted effect of over 55% in size
Method in brief: as §2

[4] = at 45.9 µM (top of the series), tumour line B
[5] = at 45.9 µM (top of the series), tumour line D
[6] = at 46 µM (top of the series), tumour line A
[7] = at 108 µM (top of the series), tumour line B
[8] = at 108 µM (top of the series), tumour line D

Nc1ccccc1C(=O)O
inactive: Potency (UISO) | Potency (WaGa) | Potency (C33A) | outcome (CASKI) | Potency (Es-2) | Potency (HeLa) | outcome (Hek293T) | outcome (JEG-3) | Potency (OV90) | Potency (PA-1) | Potency (Tov-21-G) | Potency (Tov112D) | activity, negative = cell killing [1, 4] 2.36% | activity, negative = cell killing [1, 5] -8.9% | activity, negative = cell killing [1, 6] -2.87% | max response [2] -1.41% | outcome [3]

COc1cc(CCN)cc(OC)c1OC
inactive: Potency (UISO) | Potency (WaGa) | Potency (C33A) | outcome (CASKI) | Potency (Es-2) | Potency (HeLa) | outcome (Hek293T) | outcome (JEG-3) | Potency (OV90) | Potency (PA-1) | outcome (SKOV3) | Potency (Tov-21-G) | Potency (Tov112D) | activity, negative = cell killing [1, 7] -15.3% | activity, negative = cell killing [1, 8] 5.13%

O=C(O)CCCc1ccc(N(CCCl)CCCl)cc1
inactive: Potency (UISO) | Potency (WaGa) | Potency (C33A) | outcome (CASKI) | Potency (Es-2) | Potency (HeLa) | outcome (Hek293T) | outcome (JEG-3) | Potency (OV90) | Potency (PA-1) | outcome (SKOV3) | Potency (Tov-21-G) | Potency (Tov112D) | activity, negative = cell killing [1, 4] -11.3% | activity, negative = cell killing [1, 5] -13.2% | max response [2] 4.32% and -0.624% | outcome [3]

CC(C)C[C@H](CN)CC(=O)O
inactive: Potency (UISO) | Potency (WaGa) | activity, negative = cell killing [1, 4] 2.42% | activity, negative = cell killing [1, 5] -14.3% | activity, negative = cell killing [1, 6] -19.6% | Potency (astro)

Cc1nnc2n1-c1ccc(Cl)cc1C(c1ccccc1Cl)=NC2
inactive: activity, negative = cell killing [1, 4] -10.7% | activity, negative = cell killing [1, 5] -8.42% | activity, negative = cell killing [1, 6] -36.4% | Potency (astro)

CN1C(=O)C(O)N=C(c2ccccc2)c2cc(Cl)ccc21 (configuration not stated)
inactive: activity, negative = cell killing [1, 4] 2.89% | activity, negative = cell killing [1, 5] -6.26% | activity, negative = cell killing [1, 6] -24.3% | Potency (astro)

O=C1Nc2ccc(Cl)cc2C(c2ccccc2Cl)=NC1O (configuration not stated)
inactive: activity, negative = cell killing [1, 4] 0.661% | activity, negative = cell killing [1, 5] -9.55% | activity, negative = cell killing [1, 6] -25.3% | Potency (astro)

COc1ccc2c(c1)C13CCCC[C@@H]1C(C2)N(C)CC3 (some centres not stated)
inactive: activity, negative = cell killing [1, 4] -6.27% | activity, negative = cell killing [1, 5] -5.01% | Potency (astro)
active: Potency ([1]; tumour line A) 35.5 µM

CCN(CC)CCc1c[nH]c2ccccc12
inactive: Potency (WaGa) | Potency (C33A) | outcome (CAOV3) | outcome (CASKI) | Potency (Es-2) | Potency (HeLa) | outcome (Hek293T) | outcome (JEG-3) | Potency (PA-1) | outcome (SKOV3) | Potency (Tov-21-G) | Potency (Tov112D) | activity, negative = cell killing [1, 7] -10.6% | activity, negative = cell killing [1, 8] -16.4% | Potency (astro)
active: Potency ([1]; tumour line A) 63.1 µM

CN1CC[C@]23c4c5ccc(O)c4O[C@H]2[C@@H](O)C=C[C@H]3[C@H]1C5
inactive: Potency (C33A) | outcome (CASKI) | Potency (Es-2) | Potency (HeLa) | outcome (Hek293T) | outcome (JEG-3) | Potency (OV90) | Potency (PA-1) | outcome (SKOV3) | Potency (Tov-21-G) | Potency (Tov112D) | Potency (astro)
active: Potency ([1]; tumour line A) 20 µM

C[C@]12Cc3cn[nH]c3C[C@@H]1CC[C@@H]1[C@@H]2CC[C@@]2(C)[C@H]1CC[C@]2(C)O
inactive: Potency (WaGa) | Potency (C33A) | outcome (CASKI) | Potency (Es-2) | Potency (HeLa) | outcome (Hek293T) | outcome (JEG-3) | Potency (OV90) | Potency (PA-1) | outcome (SKOV3) | Potency (Tov-21-G) | Potency (Tov112D)

CCN(CC)C(=O)[C@@H]1C=C2c3cccc4[nH]cc(c34)C[C@H]2N(C)C1
inactive: Potency (C33A) | outcome (CAOV3) | outcome (CASKI) | Potency (Es-2) | Potency (HeLa) | outcome (Hek293T) | outcome (JEG-3) | Potency (Tov-21-G) | Potency (Tov112D) | activity, negative = cell killing [1, 4] -17.8% | activity, negative = cell killing ([1]; at 194 µM (top of the series), tumour line B) -16.6%

CN[C@@H](C)Cc1ccccc1
inactive: activity, negative = cell killing ([1]; at 91.6 µM (top of the series), tumour line A) -24.4% | activity, negative = cell killing ([1]; at 91.6 µM (top of the series), tumour line B) -1.76% | activity, negative = cell killing ([1]; at 91.6 µM (top of the series), tumour line D) 4.77%

O=c1c(C2CC(c3ccc(-c4ccc(Br)cc4)cc3)Cc3ccccc32)c(O)sc2ccccc12 (configuration not stated)
inactive: Potency (C33A) | outcome (CAOV3) | outcome (CASKI) | Potency (Es-2) | outcome (Hek293T) | Potency (PA-1) | outcome (SKOV3) | Potency (Tov112D)

C[C@]1(O)CC[C@H]2[C@@H]3CCC4=CC(=O)CC[C@]4(C)[C@@]3(F)[C@@H](O)C[C@@]21C
active: Potency ([1]; tumour line A) 35.5 µM
inactive: activity, negative = cell killing [1, 4] -7.52% | activity, negative = cell killing [1, 5] -21.3% | Potency (astro)

CN=C1CN(O)C(c2ccccc2)=c2cc(Cl)ccc2=N1
active: Potency ([1]; tumour line A) 11.2 µM
inactive: activity, negative = cell killing [1, 4] -15.1% and 1.01% | activity, negative = cell killing [1, 5] -14.7% and -15.6% | Potency (astro)

CN1C(=O)CC(=O)N(c2ccccc2)c2cc(Cl)ccc21
inactive: activity, negative = cell killing [1, 4] -10.8% | activity, negative = cell killing [1, 5] -2.22% | activity, negative = cell killing [1, 6] -21.5% | Potency (astro)

CN1C[C@H](C(=O)N[C@]2(C)O[C@@]3(O)[C@@H]4CCCN4C(=O)[C@H](Cc4ccccc4)N3C2=O)C=C2c3cccc4[nH]cc(c34)C[C@H]21
active: Potency ([1]; tumour line A) 14.1 µM
inactive: activity, negative = cell killing [1, 4] -13.4% | max response [2] 10% and -0.133%

COc1cccc(C(=O)CCN[C@@H](C)[C@H](O)c2ccccc2)c1
active: Potency ([1]; tumour line A) 28.2 µM | Potency ([1]; tumour line B) 22.4 µM | Potency ([1]; tumour line D) 22.4 µM
inactive: Potency (C33A) | outcome (CAOV3) | outcome (CASKI) | Potency (Es-2) | Potency (HeLa) | outcome (Hek293T) | outcome (JEG-3) | Potency (PA-1) | outcome (SKOV3) | Potency (Tov-21-G) | Potency (Tov112D)

C[C@](O)(CS(=O)(=O)c1ccc(F)cc1)C(=O)Nc1ccc(C#N)c(C(F)(F)F)c1
active: Potency (WaGa) 13.2 µM | Potency ([1]; tumour line A) 12.6 µM
inactive: activity, negative = cell killing [1, 4] -21.4%

NNc1ccccc1
inactive: Potency (WaGa) | Potency (C33A) | outcome (CAOV3) | outcome (CASKI) | Potency (Es-2) | Potency (HeLa) | outcome (Hek293T) | outcome (JEG-3) | Potency (OV90) | Potency (PA-1) | Potency (Tov-21-G) | Potency (Tov112D) | activity, negative = cell killing [1, 4] -3.46% | activity, negative = cell killing [1, 5] -1.72% | activity, negative = cell killing [1, 6] -20.5% | activity, negative = cell killing ([1]; at 46.1 µM (top of the series), tumour line C) 11.9% | Potency (astro)

CCCC(C)(COC(N)=O)COC(N)=O
inactive: activity, negative = cell killing [1, 4] 0.449% | activity, negative = cell killing [1, 5] -14.8% | activity, negative = cell killing [1, 6] -19.1% | max response [2] 3.06% and 3.91%
